Screening results: PubChem BioAssay, several laboratories
In the library only some 3% were active in any assay of this set; here they are far more common.
CF NFkB inh: inhibitors of PAF-induced NF-kB signaling, primary screen, cell-based, GFP fluorescence, uHTS; 0.86% of 360,000 active; inhibition, % at 5 µM; KKLEB NF-kB-GFP reporter, GFP fluorescence overnight;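 active = at least 50% inhibition at 5 µM, scaled per plate between neutral and stimulator controls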;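 note: PAF is a Pseudomonas aeruginosa culture filtrate used as stimulus; plate controls were PAF-stimulated DMSO wells for no effect and unstimulated DMSO wells for full effect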
LMP1 NFkB inh: EBV LMP1-driven NF-kappaB luciferase reporter inhibitors, primary screen, cell-based, luminescence, single point. LMP1-induced NF-kappaB luciferase reporter cells. inhibition, % at 12.5 µM. 0.69% of 350,000 active. AID 504558, 2011; in the data active = inhibition above about 41%; inconclusive = no clear call, values can overlap the other calls;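 note: 0% = neutral control wells and 100% = reference inhibitor control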
HIF-2a inh: HIF-2a reporter inhibitors, primary screen, luminescence, 786-0 RCC cells | 786-0 RCC cells HIF-2a reporter, luciferase luminescence, overnight | inhibition, % at 18.8 µM | 0.72% of 360,000 active;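 active = inhibition of the luminescence signal of 40% or more relative to plate controls, in a single-dose primary screen at 18.75 µM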
Peg3 prom inh: Peg3 promoter-driven luciferase inhibitors, primary screen, cell-based, HeLa, luciferase luminescence | HeLa PEG-Prom luciferase reporter, overnight | inhibition, % at 20 µM | 1.7% of 360,000 active | AID 588405, 2011;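 active = inhibition of at least 50% at 20 µM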
MITF TRPM1 inh: inhibitors of MITF-dependent TRPM1 promoter reporter, primary screen, cell-based, SK-MEL-5, single point, luciferase; SK-MEL-5 TRPM1 promoter luciferase, 24 h; inhibition, % at 12.5 µM; 0.83% of 330,000 active; AID 488899, 2010;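 active = mean inhibition across replicates of 60% or more, whatever share of single replicates reaches that level; inconclusive = some that reach 60%, reason not given; inactive = mean inhibition across replicates below 60%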
KKLEB cytotox: cytotoxicity in KKLEB CF airway cells, primary screen, cytotoxicity control for CF NF-kB inhibitor project, cell-based, uHTS, fluorescence assay plates. KKLEB CF airway cells viability, ATPlite luminescence, overnight; stronger effect = lower value; cells stimulated with P. aeruginosa culture filtrate. activity change (cytotoxicity), % at 5 µM. 0.36% of 360,000 active. AID 602141, 2011;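 active = corrected activity change at or below -50% at 5 µM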
* = called active by the depositor; u = inconclusive; x = no result shown; ! = not active in a repeat.

SMILES | CF NFkB inh | LMP1 NFkB inh | HIF-2a inh | Peg3 prom inh | MITF TRPM1 inh | KKLEB cytotox
COc1ccc(CCNC(=O)c2cc3c(=O)n4ccccc4nc3n(C3CCCCC3)c2=N)cc1OC | 13 | 0 | 7 | 34 | 6 | -1
O=C(N/N=C/c1ccccn1)c1cc([N+](=O)[O-])cc([N+](=O)[O-])c1 | -5 | 5 | 14 | 12 | 67* | -6
CCc1cc(C(=O)c2ccc(C)cc2)c(NC(=O)CCl)s1 | 30 | -14 | -55 | 24 | -5 | -15
Cc1c(NC(=O)NC(=O)c2ccc(F)cc2)c(=O)n(-c2ccccc2)n1C | 7 | 2 | 5 | -5 | -2 | -6
CCCCn1c(=O)[nH]c(=O)c2c1nc(-c1ccc(OC)c(Br)c1)n2CC(C)C | 39 | 0 | 32 | 55* | -5 | -18
Cc1ccc2nc(-c3ccc(Cl)cc3)c(Cc3ccccn3)n2c1 | x | x | -242 | x | x | x
CC(OC(=O)C1=Cc2ccccc2OC1)C(=O)NCC1CCCO1 (stereo not drawn) | -52 | 11 | -45 | -6 | -3 | 31
CC(C)CN(C(=O)COC(=O)c1cccs1)c1c(N)n(Cc2ccccc2)c(=O)[nH]c1=O | 28 | 1 | 12 | 9 | x | -9
COc1ccc(NC(=O)CCn2c(=S)[nH]c3ccccc3c2=O)cc1Cl | 9 | -34 | -12 | 0 | x | -11
O=C(CSc1nnc(-c2ccncc2)n1Cc1ccco1)Nc1nc(-c2ccccc2)cs1 | 43 | 0 | 2 | 22 | 29 | -55*
Cc1ccc2nc3cc([N+](=O)[O-])cc([N+](=O)[O-])c3cc2c1 | 68* | -70 | -130 | 75* | 63* | -39
Cc1cccc(C)c1Nc1nc2ccccc2o1 | 12 | 64* | 4 | 7 | 5 | 13
CC(=O)NC(c1ccccc1)c1nc(-c2cccc(C(F)(F)F)c2)cs1 (stereo not drawn) | -10 | x | -37 | 12 | x | -2
C[C@@H]1C2CC(C/C2=N\NC(=O)c2ccncc2)C1(C)C (stereo partly drawn) | -9 | 72* | 13 | 12 | 0 | 5
COc1ccc(-c2cnc3c(NC=O)cc(-c4ccc(F)cc4)cn23)cc1OC | 66* | x | 22 | 7 | x | -52*
Cc1c(P(=S)(c2ccccc2)c2ccccc2)[n+]2ccccc2n1C/C=C/c1ccccc1 | 46 | x | -33 | 83* | x | -5
COc1ccc(C(=O)C[n+]2cc(-c3ccc(OC)cc3)n3c2CCCC3)cc1 | -5 | -4 | 12 | 7 | 39 | 16
NC1=NC[C@H](c2ccccc2)N1CCc1cc(C(F)(F)F)cc(C(F)(F)F)c1 | -4 | -9 | 9 | 98* | 34 | 0
COCCN(CC(=O)Nc1cccc(C)c1C)C(=O)c1oc2c(Cl)cccc2c1C | -10 | -10 | 18 | 52* | 13 | -7
Nc1ncc(S(=O)(=O)c2ccc([N+](=O)[O-])cc2)s1 | 12 | -2 | -17 | -5 | 53 | -8
CCn1c2c(c3cc(OCC(C)C)ccc31)CCCC2=O | 12 | -2 | 10 | 9 | -13 | -4
Cc1ccc(S(=O)(=O)N2CCC[C@H]2C(=O)Nc2ccccc2C)cc1 | -7 | 70* | 4 | 9 | 7 | 4
COC(=O)[C@]12CCCCC=C1N(Cc1ccc(Cl)cc1Cl)C(=O)[C@H](CC(=O)NCCc1ccccc1OC)C2 | x | x | -6 | x | x | x
CCOC(=O)C(Cc1nc(OCc2ccccc2)cc(OCc2ccccc2)n1)=NO | 40 | 2 | 11 | 55* | -8 | -3
O=C1NC[C@H](CCCCN2C[C@H](Cc3ccc(O)cc3)N(CCc3ccccc3)C(=O)C2=O)N(CCC2CCCCC2)C1=O | x | x | -4 | x | x | x
SMILES | CF NFkB inh | LMP1 NFkB inh | HIF-2a inh | Peg3 prom inh | MITF TRPM1 inh | KKLEB cytotox
S=C1SCN(Cc2ccccc2)CN1Cc1ccco1 | -2 | 42* | 0 | 17 | x | 4
O=c1oc(-c2ccccc2)cc2ccccc12 | -68 | x | -264 | -279 | x | 2
O=C(N/N=C/c1cc([N+](=O)[O-])ccc1N1CCNCC1)c1ccc([N+](=O)[O-])cc1 | -5 | 2 | 28 | 103* | 84* | -7
CCN1/C(=C/c2ccc3cc(C)ccc3[n+]2CC)Sc2cc(C)c(C)cc21 | -11 | 11 | 11 | 52* | 69* | -14
COc1ccc(NC(=O)c2cc(C3CCCCN3S(=O)(=O)c3ccc(F)cc3F)on2)c(C)c1 (stereo not drawn) | 0 | x | 1 | 11 | x | 2
CC(C)CCNC(=O)C(c1ccncc1)N(Cc1cccs1)C(=O)Cn1nnc(-c2ccc(F)cc2)n1 (stereo not drawn) | 15 | 13 | 22 | 12 | 76* | -39
CCN1CCN(c2ccc(NC(=O)c3ccc(Br)o3)cc2)CC1 | 20 | -20 | -210 | -170 | -72 | -8
COC(=O)c1cc(=O)n(Cc2ccc(OC)cc2)c(=NCc2ccc(OC)cc2)s1 | 3 | -32 | 15 | 12 | 12 | 2
Cc1c(CN2CCC(CO)(Cc3cccc(C(F)(F)F)c3)CC2)c2ccccc2n1C | 32 | 14 | 4 | 112* | 27 | -19
CC(C)C[C@@H](CN1CCCC1CN1C(=S)NC[C@@H]1Cc1ccccc1)N1C[C@H](Cc2ccc(O)cc2)N(CC2CCCCC2)C1=S (stereo partly drawn) | x | x | 1 | x | x | x
COc1cc(CNCCNC(=O)c2nonc2N)ccc1OCc1ccc(Cl)cc1 | 11 | -4 | -45 | 88* | -7 | -5
Oc1ccc(C[C@H]2CN([C@@H](Cc3ccccc3)CN3CCCC3CN3C(=S)NC[C@@H]3Cc3ccccc3)C(=S)N2CCc2ccccc2)cc1 (stereo partly drawn) | x | x | -4 | x | x | x
CCCCCCC[C@@H](C/C=C/CCC(=O)N(C)C/C(=C/Cl)C/C(=C\C(=O)N1CC(OC)=CC1=O)OC)OC | 54* | -406 | 9 | 41 | 75* | -61*
CCCCC(=O)NC(c1ccc(N(C)C)cc1)c1ccc2cccnc2c1O (stereo not drawn) | 3 | 34 | 5 | 44 | 61* | 0
Cn1c(-c2ccccc2)c(Sc2ccccc2)c2cc(-c3ccc4[nH]ccc4c3)ccc21 | x | x | 0 | x | x | x
CCCCCn1c(N2CCC(Cc3ccccc3)CC2)nc2c1c(=O)[nH]c(=O)n2C | 21 | -25 | -60 | 64* | 6 | -8
Cc1c(C(=O)N(C)CC(=O)Nc2cccc(F)c2)oc2c(Cl)cccc12 | 9 | -5 | 39 | 36 | 15 | 7
N#Cc1c(Nc2ccccc2)[n+]([O-])c2ccc(Cl)cc2[n+]1[O-] | -3 | 13 | -74 | -34 | 72* | -5
CC(C)(Cc1nc2ccccc2[nH]1)c1nc2ccccc2[nH]1 | 11 | -10 | -7 | 13 | x | 3
